# Source: PubChem BioAssay (NCI)
# This is part of a sample that, as a whole, favours compounds with a hit. Of some 83,000 tested, about 20% had one in any assay.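 In brief: 96-well plates, 48 h treatment, single concentration, percent growth endpoint.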 Unmarked numbers belong to inactive results. Active and inactive are the calls of the source. Rule for the calls: active = growth percent below 10; inactive = the rest.
# Columns and labels:
# Assay in all cases: NCI-60 one-dose screen, 48 h (100 = growth as untreated, 0 = no growth, -100 = all killed)
# Conditions in all cases: 10 µM unless noted
# [1] = test system: T-47D breast
# [2] = test system: BT-549 breast
# [3] = test system: MDA-MB-435 melanoma
# [4] = test system: SW-620 colon
# [5] = test system: MCF7 breast
# [6] = test system: HCT-116 colon
# [7] = test system: HCC-2998 colon
# [8] = test system: KM12 colon
# [9] = test system: MDA-MB-468 breast
Structure (SMILES),growth [1],growth [2],growth [3],growth [4],growth [5],growth [6],growth [7],growth [8],growth [9]
COCOc1cc2c(=O)c(C)c(C(=O)N[C@@H](Cc3ccccc3)C(O)C(=O)NCc3ccccc3)oc2cc1OC (some centres not stated),40.7%,-35.5% (active),11.2%,31.1%,17.3%,-10.4% (active),57.3%,-32.6% (active),13.9%
O=C(c1ccccc1)C(c1c[nH]c2ccccc12)c1c[nH]c2ccccc12,58%,14%,36.8%,4.95% (active),16.4%,20.2%,83.8%,51.3%,57.8%
COc1ccc(NC(=O)[C@H](C)N)cc1C(=O)Nc1cccc(C2CC(=O)c3c(cc(OC)c(OC)c3OC)O2)c1 (some centres not stated),53.7%,67.3%,93.2%,99.4%,72.1%,93.9%,109%,87%,76.1%
Cc1cc(=O)oc2cc(OCCOc3ccc(/C=C/C(=O)Nc4ccccc4N)cc3)ccc12,15.3%,-49.2% (active),42.7%,27.4%,5.65% (active),16.1%,37.9%,13.7%,-45% (active)
O=C(NN1C(=O)/C(=C/C=C/c2ccc([N+](=O)[O-])o2)SC1=S)c1ccc(Cl)cc1,-91.2% (active),-91.1% (active),-86.2% (active),-80.9% (active),-60% (active),-76.1% (active),-96.2% (active),-93% (active),-85.9% (active)
COc1ccc(C(=O)/C=C/c2ccc(OC)c(OCc3ccccc3)c2)cc1OC,15.7%,-15.5% (active),22.7%,9.63% (active),7.12% (active),10.7%,12.6%,8.98% (active),1.46% (active)
COc1ccc(-c2nc3cc(C)ccc3n2CC(=O)N=Nc2c(O)[nH]c3ccccc23)cc1,28.9%,-63.2% (active),12.4%,6.89% (active),20%,-95.1% (active),26.8%,14.1%,-0.636% (active)
CN(C)c1ccnc(CNCCSC2(c3ccc(C(F)(F)F)cc3)c3ccccc3CCc3ccccc32)c1,-55.8% (active),-15.2% (active),-80.6% (active),-66% (active),-72% (active),-82.5% (active),-91.6% (active),-66.3% (active),-87.6% (active)
COc1cc(C2CC(c3cc(OC)c(OC)c(OC)c3)=NN2C(C)=O)ccc1OCc1ccccc1 (configuration not stated),2.7% (active),17.4%,44.6%,55.1%,17.1%,24.3%,71.2%,33.9%,34.2%
COc1ccc(NC(=O)[C@@H](N)Cc2ccccc2)cc1C(=O)Nc1cccc(C2CC(=O)c3c(cc(OC)c(OC)c3OC)O2)c1 (some centres not stated),25.3%,19.8%,56.8%,50.9%,28.1%,45.2%,114%,35.1%,44.3%
Cc1cc2nc3c4ccccc4n(CC4=NCCN4)c3nc2cc1C,15.4%,4.52% (active),-86.6% (active),-40.2% (active),-90.5% (active),-92.8% (active),-46.6% (active),43%,-57.3% (active)
CN(C)CCOc1ccc(C(=O)C2[C@H](c3ccc(Cl)cc3)[C@@H](c3ccccc3)NC23C(=O)Nc2ccccc23)cc1 (some centres not stated),67.9%,81.8%,44.6%,-57.7% (active),-20.8% (active),22%,-59.9% (active),33.4%,-26% (active)
O=C(CSc1nc2ccccc2c(=O)[nH]1)NCCN1CCCCC1,100%,104%,95.1%,97%,90.8%,104%,108%,98.3%,96.9%
OCC1(CCCc2ccccc2)CCCN(c2nccc3ccccc23)C1 (configuration not stated),28.3%,-3.12% (active),41.2%,39.2%,12.3%,14.8%,60.3%,29.1%,-15.8% (active)
COc1ccc(-c2c(Nn3cnnn3)no[n+]2[O-])cc1,48.8%,61.1%,44.4%,41.5%,31%,23.8%,56.2%,68.2%,46.3%
CC(=O)Nc1ccc(-c2nc3cc(-c4ccc(O)cc4)ccc3n2C)cc1,50.8%,65.6%,50.2%,66%,24.7%,29%,58.9%,57.8%,58.3%
S=C(NCCc1ccccc1)Nc1ccc(OCc2nc3ccccc3[nH]2)cc1,103%,109%,105%,107%,95.3%,103%,114%,103%,99.5%
N/C(=N\N=C\c1ccc([N+](=O)[O-])cc1)c1c(N)nc(=S)[nH]c1-c1ccc(Cl)cc1Cl,95.3%,75.6%,108%,108%,88.2%,85.2%,106%,108%,90.8%
COc1cc(C2CC(c3cc(OC)c(OC)c(OC)c3)=NN2c2ccccc2)ccc1OCc1ccc(C)cc1 (configuration not stated),79.9%,103%,97%,94.3%,81.3%,80.6%,110%,96.9%,92.2%
C#CCOc1ccc(/C=N/Nc2nc(-c3cc4cc(Br)ccc4oc3=O)cs2)cc1OC,51.1%,48.5%,78.7%,77.6%,41.9%,71.5%,39.6%,51.1%,26.8%
CCC(C)(C)c1ccc(OCCCCN2CCN(c3ccncc3)CC2)cc1,-41.6% (active),27%,39.2%,2.87% (active),-23.1% (active),8.09% (active),-5.55% (active),37.4%,-67.2% (active)
O=C(N=Nc1c(O)[nH]c2ccc(Cl)cc12)c1ccc2nc(-c3ccccc3)[nH]c2c1,30.1%,109%,79.7%,17.8%,4.1% (active),59.4%,10.3%,91.2%,-31.3% (active)
COc1cc2c(c(OC)c1OC)C(=O)CC(c1cccc(NC(=O)c3cc(NC(=O)[C@@H](N)CO)ccc3C)c1)O2 (some centres not stated),110%,121%,120%,119%,103%,116%,115%,108%,92.6%
CCOP(=O)(OCCCl)c1nc(-c2ccc(C)cc2)oc1NCc1ccccc1 (configuration not stated),48.1%,92%,87.2%,86.5%,50.3%,63.3%,94.6%,77.6%,62.9%
Nc1nnc(-c2c[nH]c3ccc(Br)cc23)c(-c2c[nH]c3ncc(Br)cc23)n1,16.7%,35.4%,30.3%,50.2%,12.3%,17.1%,48.5%,32.6%,26.1%
O=C(Nc1cccc(-n2cnc3cc(-c4ccc(O)cc4)ccc32)c1)C1CC1,30.6%,30.8%,-4.17% (active),38.2%,24.9%,9.12% (active),28.4%,0.14% (active),21%
O=c1oc2ccccc2cc1-c1csc(N2N=C(c3ccccc3)CC2c2ccc(N3CCOCC3)cc2)n1 (configuration not stated),91.6%,118%,110%,106%,86.5%,109%,121%,103%,99.7%
Cn1cc(-c2cc3nc(-c4c[nH]c5ccc(Br)cc45)cc(N)n3n2)c2ccccc21,-60.8% (active),-63.6% (active),-88.6% (active),-63.5% (active),-87.2% (active),-90.6% (active),-82.4% (active),-83% (active),-70.3% (active)
